Reference: PubChem BioAssay AID1159580 (chemical genetic matrix, 2015)
Values joined by “and” are separate entries in the source; they are usually repeats but may differ in a detail not shown here. Equal values may be shown once. Among all 5,500 compounds or so, about 2,000 (36%) were called active. Inconclusive results (about 18%) are left out. Rule as the data show it: active = normalized growth mostly below about 0.91 (no sharp cut-off); inconclusive = no clear call, values can overlap the other calls; inactive = mostly above about 0.92. Some of the results follow.

Experiment: chemical genetic growth profiling, strain panel (AID 1159580);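 also: tested at 20 µM; growth read once vehicle control cultures reached saturation at 30 °C; 1 = growth at the plate median or of vehicle wells; lower values mean less growth of the strain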
Conditions: growth OD

Measured: normalized growth

C[N+](C)(C)CCOC(N)=O
inactive: S. cerevisiae deletion strains, locus YKL068W, hits give low values 0.981 | S. cerevisiae deletion strains, locus YKL085W, strain MDH1 (second series), hits give low values 0.969 | S. cerevisiae deletion strains, locus YKL085W, strain MDH1, hits give low values 0.969 | S. cerevisiae deletion strains, locus YKL160W, strain elf1, hits give low values 1.02 | S. cerevisiae deletion strains, locus YKL190W, strain CNB1, hits give low values 1 | S. cerevisiae deletion strains, locus YKR001C, strain vps1, hits give low values 0.991 | S. cerevisiae deletion strains, locus YKR026C, strain gcn3, hits give low values 0.988 | S. cerevisiae deletion strains, locus YKR091W, strain srl3, hits give low values 1 | S. cerevisiae deletion strains, locus YLL001W, strain dnm1, hits give low values 0.998 | S. cerevisiae deletion strains, locus YLL026W, hits give low values 1 | S. cerevisiae deletion strains, locus YLL041C, strain sdh2, hits give low values 1.01 | S. cerevisiae deletion strains, locus YLR027C, strain aat2, hits give low values 1.01 | S. cerevisiae deletion strains, locus YLR039C, strain RIC1, hits give low values 0.993 | S. cerevisiae deletion strains, locus YLR058C, strain SHM2, hits give low values 1 | S. cerevisiae deletion strains, locus YLR102C, strain apc9, hits give low values 0.986 | S. cerevisiae deletion strains, locus YLR113W, strain HOG1, hits give low values 0.959 | S. cerevisiae deletion strains, locus YLR221C, strain rsa3, hits give low values 1.01 | S. cerevisiae deletion strains, locus YLR258W, strain gsy2, hits give low values 1.02 | S. cerevisiae deletion strains, locus YLR262C, strain YPT6 (second series), hits give low values 1.02 | S. cerevisiae deletion strains, locus YLR262C, strain YPT6, hits give low values 0.991 | S. cerevisiae deletion strains, locus YLR268W, strain sec22, hits give low values 0.978 | S. cerevisiae deletion strains, locus YLR320W, strain mms22, hits give low values 1.03 | S. cerevisiae deletion strains, locus YLR330W, strain CHS5, hits give low values 1 | S. cerevisiae deletion strains, locus YLR342W, strain FKS1 (second series), hits give low values 1.12 | S. cerevisiae deletion strains, locus YLR342W, strain FKS1, hits give low values 1.01 | S. cerevisiae deletion strains, locus YLR357W, strain rsc2, hits give low values 1 | S. cerevisiae deletion strains, locus YLR370C, strain arc18, hits give low values 1.01 | S. cerevisiae deletion strains, locus YLR371W, strain rom2, hits give low values 0.97 | S. cerevisiae deletion strains, locus YLR384C, strain iki3, hits give low values 1.04 | S. cerevisiae deletion strains, locus YLR418C, strain cdc73, hits give low values 0.983 | S. cerevisiae deletion strains, locus YML016C, strain PPZ1, hits give low values 1.02 | S. cerevisiae deletion strains, locus YML032C, strain rad52, hits give low values 0.993 | S. cerevisiae deletion strains, locus YML120C, strain ndi1, hits give low values 1.02 | S. cerevisiae deletion strains, locus YML124C, strain tub3, hits give low values 0.974 | S. cerevisiae deletion strains, locus YMR058W, strain fet3, hits give low values 1.02 | S. cerevisiae deletion strains, locus YMR078C, strain ctf18, hits give low values 0.956 | S. cerevisiae deletion strains, locus YMR125W, strain sto1, hits give low values 1.03 | S. cerevisiae deletion strains, locus YMR129W, hits give low values 1.02 | S. cerevisiae deletion strains, locus YMR205C, strain PFK2, hits give low values 1.02 | S. cerevisiae deletion strains, locus YMR223W, strain ubp8, hits give low values 0.975 | S. cerevisiae deletion strains, locus YMR231W, strain pep5, hits give low values 1.02 | S. cerevisiae deletion strains, locus YMR263W, strain SAP30, hits give low values 1 and 0.986 | S. cerevisiae deletion strains, locus YMR307W, strain GAS1, hits give low values 1.16 | S. cerevisiae deletion strains, locus YNL067W, strain RPL9B, hits give low values 0.961 | S. cerevisiae deletion strains, locus YNL071W, strain lat1, hits give low values 1.01 | S. cerevisiae deletion strains, locus YNL128W, strain TEP1, hits give low values 0.971 | S. cerevisiae deletion strains, locus YNL153C, strain GIM3, hits give low values 0.963 | S. cerevisiae deletion strains, locus YNL175C, strain NOP13, hits give low values 0.973 | S. cerevisiae deletion strains, locus YNL183C, strain NPR1, hits give low values 0.938 | S. cerevisiae deletion strains, locus YNL197C, strain WHI3, hits give low values 0.991 | S. cerevisiae deletion strains, locus YNL209W, strain ssb2, hits give low values 1.01 | S. cerevisiae deletion strains, locus YNL224C, strain SQS1, hits give low values 0.991 | S. cerevisiae deletion strains, locus YNL233W, strain BNI4, hits give low values 0.99 | S. cerevisiae deletion strains, locus YNL248C, strain rpa49, hits give low values 1.03 | S. cerevisiae deletion strains, locus YNL250W, strain rad50, hits give low values 0.969 | S. cerevisiae deletion strains, locus YNL271C, strain bni1, hits give low values 0.979 | S. cerevisiae deletion strains, locus YNL298W, strain CLA4, hits give low values 0.977 | S. cerevisiae deletion strains, locus YNL307C, strain MCK1, hits give low values 0.982 | S. cerevisiae deletion strains, locus YNL322C, strain KRE1 (second series), hits give low values 1.02 | S. cerevisiae deletion strains, locus YNL322C, strain KRE1, hits give low values 0.989 | S. cerevisiae deletion strains, locus YNR049C, strain mso1, hits give low values 1.02 | S. cerevisiae deletion strains, locus YNR052C, strain pop2, hits give low values 0.97 | S. cerevisiae deletion strains, locus YOL012C, strain htz1 0.907 | S. cerevisiae deletion strains, locus YOL147C, strain pex11, hits give low values 0.978 | S. cerevisiae deletion strains, locus YOR001W, strain rrp6, hits give low values 1.03 | S. cerevisiae deletion strains, locus YOR061W, strain CKA2, hits give low values 1 | S. cerevisiae deletion strains, locus YOR069W, strain VPS5, hits give low values 1 | S. cerevisiae deletion strains, locus YOR070C, strain gyp1, hits give low values 1.01 | S. cerevisiae deletion strains, locus YOR080W, strain dia2, hits give low values 1.03 | S. cerevisiae deletion strains, locus YOR083W, strain WHI5 (second series), hits give low values 1.01 | S. cerevisiae deletion strains, locus YOR083W, strain WHI5, hits give low values 1.03 | S. cerevisiae deletion strains, locus YOR106W, strain vam3, hits give low values 1.01 | S. cerevisiae deletion strains, locus YOR136W, strain idh2, hits give low values 0.976 | S. cerevisiae deletion strains, locus YOR144C, strain elg1, hits give low values 0.982 | S. cerevisiae deletion strains, locus YOR184W, strain ser1, hits give low values 0.973 | S. cerevisiae deletion strains, locus YOR231W, strain MKK1, hits give low values 1 | S. cerevisiae deletion strains, locus YOR265W, strain rbl2, hits give low values 1.01 | S. cerevisiae deletion strains, locus YOR270C, strain vph1, hits give low values 1.05 | S. cerevisiae deletion strains, locus YOR290C, strain snf2, hits give low values 1.02 | S. cerevisiae deletion strains, locus YOR316C, strain cot1, hits give low values 0.976 | S. cerevisiae deletion strains, locus YPL051W, strain arl3, hits give low values 1.02 | S. cerevisiae deletion strains, locus YPL055C, strain LGE1, hits give low values 0.997 and 0.999 | S. cerevisiae deletion strains, locus YPL078C, strain atp4, hits give low values 1.01 | S. cerevisiae deletion strains, locus YPL106C, strain sse1, hits give low values 1.04 | S. cerevisiae deletion strains, locus YPL240C, strain hsp82, hits give low values 1.02 | S. cerevisiae deletion strains, locus YPL241C, strain CIN2, hits give low values 1.01 | S. cerevisiae deletion strains, locus YPL256C, strain CLN2, hits give low values 0.993 | S. cerevisiae deletion strains, locus YPR119W, strain clb2, hits give low values 0.973 | S. cerevisiae deletion strains, locus YPR141C, strain kar3, hits give low values 0.973 | S. cerevisiae deletion strains, locus YPR163C, strain tif3, hits give low values 0.985 | S. cerevisiae deletion strains, locus YPR167C, strain met16, hits give low values 0.975 | S. cerevisiae deletion strains, strain wtn01, hits give low values 1.01 | S. cerevisiae strains, strain wild type, hits give low values 1.01
